Columns and labels:
Settings in all cases: concentration: 1 μM, replicates: in singlicate; n = 1
[1] = system: PAK3
[2] = system: PAK4
[3] = system: PAK6
[4] = system: PAK7
[5] = system: T1, PCTK1
T1 construct: gene CDK16

[6] = system: T2, PCTK2
T2 construct: gene CDK17

[7] = system: T3, PCTK3
T3 construct: gene CDK18

[8] = system: PDGFRA
[9] = system: PDGFRB
[10] = system: PDPK1
[11] = system: PFTAIRE2
[12] = system: T4, PFTK1
T4 construct: gene CDK14

[13] = system: PHKG1
[14] = system: PHKG2
[15] = system: PIK3C2B
[16] = system: PIK3C2G
[17] = system: PIK3CA
[18] = system: PIK3CB
[19] = system: PIK3CD
[20] = system: PIK3CG
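Further: KINOMEscan kinase panel screen.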

SMILES | %Inh [1] [%] | %Inh [2] [%] | %Inh [3] [%] | %Inh [4] [%] | %Inh [5] [%] | %Inh [6] [%] | %Inh [7] [%] | %Inh [8] [%] | %Inh [9] [%] | %Inh [10] [%] | %Inh [11] [%] | %Inh [12] [%] | %Inh [13] [%] | %Inh [14] [%] | %Inh [15] [%] | %Inh [16] [%] | %Inh [17] [%] | %Inh [18] [%] | %Inh [19] [%] | %Inh [20] [%]
Nc1cccc(-c2ccc3c(N)n[nH]c3c2)n1 [GSK2192730] | 0 | 0 | 8 | 7 | 4 | 20 | 3 | 2 | 18 | 0 | 20 | 0 | 0 | 6 | 5 | 0 | 18 | 0 | 0 | 15
Fc1ccc(-c2nc[nH]c2-c2ccncc2)cc1 [SB-217360] | 0 | 13 | 2 | 0 | 0 | 0 | 0 | 0 | 0 | 0 | 12 | 0 | 0 | 3 | 0 | 0 | 12 | 0 | 0 | 0
Cc1cnc(N)c(/C=C/c2cncc(C(=O)NCCc3ccc(Cl)cc3Cl)c2)c1.Cl [GSK190937] | 0 | 0 | 0 | 7 | 1 | 0 | 0 | 96.4 | 98.8 | 0 | 0 | 9 | 0 | 19 | 0 | 2 | 0 | 1 | 0 | 4
COc1ccc(Nc2nccc(N3CCC(NC(=O)C(C)c4ccc(Cl)cc4)CC3)n2)cc1 (stereo not shown) [GSK1379812] | 47 | 2 | 0 | 22 | 100 | 0 | 15 | 0 | 27 | 7 | 8 | 5 | 0 | 16 | 15 | 0 | 21 | 22 | 0 | 12
O=C1NC(=O)C(c2ccc(Cl)cc2)=C1Nc1cccc(Cl)c1 [SB-317651] | 14 | 18 | 0 | 0 | 0 | 15 | 12 | 9 | 0 | 0 | 0 | 1 | 0 | 0 | 13 | 0 | 9 | 96.7 | 0 | 38
Nc1ncnc2occ(-c3ccc4c(c3)CCN4C(=O)Cc3cc(F)ccc3F)c12 [GSK2645446] | 0 | 0 | 0 | 12 | 2 | 0 | 2 | 0 | 50 | 0 | 12 | 10 | 0 | 0 | 14 | 0 | 0 | 0 | 0 | 5
Cc1ccc(NC(=O)Nc2ccccc2)cc1-c1ccc(C(=O)Nc2ccncc2)cc1 [GSK1398471] | 11 | 0 | 0 | 1 | 4 | 0 | 21 | 49 | 100 | 26 | 25 | 27 | 0 | 2 | 27 | 0 | 29 | 0 | 0 | 14
CNc1cc(-c2ccc3c(N)n[nH]c3c2)nc(N)n1 [GSK2224810] | 0 | 0 | 0 | 17 | 0 | 16 | 0 | 0 | 44 | – | 0 | 18 | 0 | 18 | 0 | 0 | 0 | 9 | 1 | 5
O=C(Nc1n[nH]c2nc(-c3ccco3)c(Br)cc12)C1CCN(Cc2ccccc2)C1.O=C(O)[C@H](O)[C@@H](O)C(=O)O (stereo not shown) [SB-742034] | 12 | 0 | 0 | 8 | 86 | 83 | 76 | 7 | 30 | 18 | 0 | 27 | 3 | 4 | 16 | 13 | 0 | 2 | 0 | 4
Cn1cncc1-c1cc2c(Nc3ccc(OCc4ccccc4)cc3)ncnc2cn1 [GW281179] | 0 | 0 | 0 | 0 | 11 | 0 | 21 | 0 | 16 | 0 | 9 | 20 | 4 | 0 | 24 | 0 | 0 | 0 | 0 | 0
COc1ccc(Nc2nccc(N3CCC(NC(=O)c4cc5ccccc5s4)C3)n2)cc1 (stereo not shown) [GSK1379738] | 0 | 0 | 2 | 0 | 15 | 0 | 0 | 0 | 26 | 0 | 16 | 4 | 0 | 0 | 0 | 0 | 0 | 0 | 0 | 0
FC(F)(F)c1ccccc1-c1cc(-c2c[nH]nc2-c2ccccn2)ccn1 [GW679396] | 8 | 0 | 3 | 0 | 0 | 10 | 7 | 0 | 19 | 18 | 10 | 14 | 3 | 4 | 0 | 0 | 0 | 18 | 0 | 3
Cc1ccc(NC(=O)Nc2ccc(Cl)cc2)cc1-c1ccc(C(=O)Nc2ccncc2)cc1 [GSK1398472] | 21 | 0 | 0 | 0 | 5 | 0 | 0 | 10 | 99.7 | 0 | 0 | 12 | 0 | 0 | 0 | 0 | 0 | 36 | 0 | 0
CCn1c(-c2c(N)noc2C)nc2cnccc21 [SB-737856] | 3 | 0 | 0 | 0 | 0 | 0 | 44 | 0 | 0 | 2 | 15 | 33 | 0 | 0 | 1 | 0 | 0 | 100 | 3 | 0
Cn1cncc1C(=O)NC1CCN(c2ccnc(Nc3ccc(F)cc3)n2)C1 (stereo not shown) [GSK1379717] | 0 | 0 | 0 | 0 | 4 | 0 | 16 | 2 | 14 | 0 | 10 | 11 | 0 | 6 | 5 | 0 | 0 | 0 | 0 | 0
O=C(Nc1n[nH]c2nc(-c3cccs3)c(Br)cc12)C1CCCC1 [SB-743341] | 0 | 0 | 9 | 0 | 46 | 54 | 56 | 32 | 74 | 0 | 9 | 20 | 2 | 12 | 0 | 5 | 5 | 61 | 0 | 0
Nc1nccc(-c2c(-c3ccc(F)cc3)ncn2C2CCN(Cc3ccccc3)CC2)n1 [SB-219980] | 5 | 0 | 0 | 0 | 3 | 0 | 0 | 22 | 20 | 0 | 5 | 0 | 1 | 0 | 17 | 52 | 0 | 4 | 35 | 7
COc1ccc(CSc2nnc(-c3ccc4ncsc4c3)o2)cc1C(F)(F)F | 9 | 0 | 9 | 1 | 0 | 0 | 0 | 0 | 0 | 10 | 0 | 0 | 0 | 15 | 0 | 0 | 0 | 12 | 0 | 5
COc1ccc(-c2coc3ccc(-c4nnc(C)o4)cc23)cc1 | 0 | 5 | 6 | 5 | 56 | 0 | 11 | 0 | 0 | 33 | 0 | 9 | 0 | 20 | 0 | 21 | 0 | 0 | 0 | 12

From article PMC5540273 (PLoS ONE, 2017)
